Assay outcomes deposited in PubChem BioAssay by several laboratories.
RAM network inh = inhibitors of the yeast RAM network; S. cerevisiae dse1pr::URA3 reporter, 5-FOA growth OD615, 2 d; analog-sensitive cbk1-as2 kinase mutant strain; inhibition, % at 50 µM; hit rate 1.8% among 190,000;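 active = inhibition above a set limit, 3 SD over mean compound inhibition, cut at about 8.4% in these data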;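 also: inhibition rescues growth on 5-FOA so higher OD means more RAM inhibition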
KCC2 mod = modulators of human KCC2 chloride dependent transport; AID 1456; B-score of Tl+ flux slope (higher = more flux/activation; lower = inhibition) at 10 µM; hit rate 2.2% among 190,000; KCC2 cells, thallium flux FluoZin-2 fluorescence;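 active = thallium flux slope and its plate-corrected score both differing from the plate sample mean at a set confidence after two filtering rounds, in either direction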;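 also: slope of fluorescence scaled to starting intensity during 10 to 20 s after thallium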
ROMK mod = human ROMK K+ channel modulation, primary screen; P48048; Tet-inducible ROMK, thallium flux fluorescence; actives lie on both sides; B-score at 10 µM; hit rate 2% among 130,000;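 active = signal ratio slope over the read window, or its plate-corrected B-score, at least 3 SD from the plate mean, either direction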;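 also: B-score of the F/F0 ratio slope over 7 to 12 s after thallium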
Target sequence (P48048 whole entry, looked up): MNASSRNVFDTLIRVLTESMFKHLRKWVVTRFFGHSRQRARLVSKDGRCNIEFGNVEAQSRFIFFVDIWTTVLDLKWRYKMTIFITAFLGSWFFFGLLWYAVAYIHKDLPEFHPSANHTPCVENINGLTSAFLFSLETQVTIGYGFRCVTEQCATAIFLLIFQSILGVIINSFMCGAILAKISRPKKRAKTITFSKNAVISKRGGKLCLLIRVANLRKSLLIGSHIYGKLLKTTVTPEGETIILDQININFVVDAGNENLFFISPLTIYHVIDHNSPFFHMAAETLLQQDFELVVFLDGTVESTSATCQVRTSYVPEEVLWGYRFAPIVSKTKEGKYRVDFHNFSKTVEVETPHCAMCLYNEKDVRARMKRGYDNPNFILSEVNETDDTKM
S1P4 agonist = activates the human S1P4 receptor; hit rate 0.35% among 220,000; O95977; AID 1509; activation, % at 4.98 µM; S1P4-expressing cell line, agonist reporter assay; in the data active = activation above about 11%
S1P4 antag = human S1P4 receptor antagonism; hit rate 0.26% among 220,000; O95977; S1P4-expressing cells, antagonist mode, reporter read-out; inhibition, % at 4.98 µM; in the data active = inhibition above about 29%
S1P3 antag = S1P3 (human) receptor antagonism; CHO S1P3 NFAT-BLA reporter, FRET fluorescence, antagonist mode; inhibition, % at 4.98 µM; hit rate 0.27% among 170,000; AID 485;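 active = inhibition above the plate cutoff, the mean inhibition of test wells on that plate plus 3 SD, cut at about 28% in these data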;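 also: cells challenged with S1P at its EC80 of 0.8 µM; blue over green emission ratio from cleaved BLA substrate after 4 h stimulation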
Hits are given with their value; . = inactive; / = no result given. Rows were chosen to be rich in hits. Some 5.1% of all compounds tested hit in one or more screens of this group.

SMILES	RAM network inh	KCC2 mod	ROMK mod	S1P4 agonist	S1P4 antag	S1P3 antag
O=C(COC(=O)c1c(F)cccc1F)c1ccc[nH]1	/	.	/	.	.	.
CCOC(=O)C1(Cc2ccc(OC)cc2)CCN(C(=O)CCc2cccnc2)CC1	.	.	.	.	.	.
COc1ccccc1NC(CC(=O)c1ccccc1)C(=O)OCC(=O)c1ccc(F)cc1 (centres undefined)	11	.	.	.	.	.
COC(=O)CNC(=O)CSc1nc(N)cc(=O)[nH]1	.	.	.	.	.	/
O=C(O)c1cnc(-c2ccccc2)nc1Sc1ccc(Cl)cc1	8.6	/	.	.	.	/
COc1ccc(S(=O)(=O)C(C#N)c2nc3ccccc3nc2N2CCCC(C)C2)cc1 (centres undefined)	.	.	/	.	.	.
CC1CCCC(C)N1/N=C/c1ccc(N(C)C)cc1 (centres undefined)	.	.	.	.	.	.
COc1ccc(CNC(=O)c2csnn2)cc1	.	/	.	.	.	.
Cc1ccc(N/C(N)=N/c2nc3c(c(=O)[nH]2)CCCC3)c(C)c1	.	.	/	.	.	/
O=C(CSc1ccc(F)cc1)Nc1ccccc1Br	11.2	.	.	.	.	.
COC(=O)c1ccc(C)c(NC(=S)NCc2ccc(Cl)cc2)c1	.	.	/	.	.	.
O=C(CN1CCN(S(=O)(=O)c2ccccc2)CC1)Nc1ccccc1C(=O)c1ccccc1	.	.	/	.	.	.
CCN(CC(=O)Nc1ccc2c(c1)OCCO2)c1nc(-c2cccnc2)nc2ccccc12	.	.	.	.	.	.
COc1ccc(C2CC(c3ccccc3)=NN2c2ccc(S(N)(=O)=O)cc2)cc1 (centres undefined)	9.3	/	/	.	.	.
C=CCN(CC=C)C(=S)NC(=O)c1ccc(-c2ccccc2)cc1	.	31	10.1	.	.	/
Cc1ccc(Nc2cc(-n3nc(C)cc3C)ncn2)c(C)c1	9.1	.	/	.	.	.
O=C(C1=C[C@H](c2ccc3c(c2)OCO3)C[C@H](OCc2ccc(CO)cc2)O1)N1CCOCC1	10	.	/	.	.	.
O=C1CC(C(=O)O)S/C(=N\N=C\c2ccc(Br)cc2)N1 (centres undefined)	/	.	.	.	.	.
CCOc1ccc2c(c1)c(N=Nc1cccc(C(=O)O)c1)c(O)n2C	10.4	.	.	.	.	.
COc1ccc(N(C(=O)COc2cccc(C)c2)S(=O)(=O)c2ccc(C)cc2)cc1	9.7	.	.	.	.	.
C/C(=N\NC(=O)Cn1nc(C)c([N+](=O)[O-])c1C)c1ccc(Cl)s1	/	.	.	.	.	.
CCOC(=O)c1ccc(NC(=O)COC)cc1	.	/	/	.	.	.
COCCn1c(SCC(=O)Nc2ccc(Cl)c(S(=O)(=O)N(C)C)c2)nc2ccccc21	.	.	.	.	.	/
CCOC(=O)N=Nc1c(O)n(C)c2ccccc12	.	.	.	.	.	.
CCS(=O)(=O)n1nc(-c2ccccc2)nc1NCc1ccco1	.	.	.	.	.	.
SMILES	RAM network inh	KCC2 mod	ROMK mod	S1P4 agonist	S1P4 antag	S1P3 antag
O=C1c2ccccc2C(=O)N1Nc1ccccc1	.	.	/	.	.	/
Fc1ccc(NC(=S)N/N=C/c2ccc(F)c(F)c2)c(F)c1	.	20	.	.	.	/
CCNC(=O)c1ccc2c(c1)S(=O)(=O)c1ccccc1C2=O	.	.	.	.	.	85.2
Cc1cc(SCC(=O)OCC(=O)NCc2ccc3c(c2)OCO3)c(C)cc1Br	11	.	.	.	.	.
N#C/C(=N\Nc1ccccc1F)c1nc(-c2ccccc2)cs1	9.8	.	.	.	.	.
CCOC(=O)c1ccc(NC(=O)CN2C(=O)C(CC)SC(CC)C2=O)cc1 (centres undefined)	9.6	.	/	.	.	.
O=C(CSc1ncnc2sc3c(c12)CCC3)Nc1ccccc1C(=O)O	/	.	/	.	.	.
Cc1ccc(C(=O)CC(=O)c2cccc(F)c2)c(O)c1	.	22	.	.	.	/
COc1ccc(C2CC(c3ccccc3)=NN2C(=O)CSc2ncccn2)cc1 (centres undefined)	11	.	/	.	.	.
COc1ccccc1NC(=O)NC1(C(=O)N2CCC(O)CC2)CCCCC1	.	.	-4.96	.	.	.
COc1ccc(/C=N/NC(=O)c2ccncc2)cc1Cn1nc([N+](=O)[O-])c(Br)c1C	.	.	.	.	.	.
O=C(NNC(=O)c1ccccc1Cl)c1ccccc1Cl	/	.	/	.	.	.
CCCCNC(=O)/C=C/c1ccc(OC)c(Br)c1	9.6	.	/	.	.	/
N#Cc1c(N)nc2c3c(sc(=N)c2c1N)NC(=O)CC3c1c(F)cccc1Cl (centres undefined)	8.8	.	/	.	.	/
CCCCn1c(NC(=S)Nc2ccccc2)nc2ccccc21	.	47.3	.	.	.	.
O=C(c1ccc(-c2ccccc2)cc1)N1CCN(c2nc3ccccc3o2)CC1	.	.	/	.	.	53
CC1=NN(c2nc(-c3ccccc3)cs2)C(=O)C1	.	/	/	.	.	/
Nc1ccc(C(=O)OCC(=O)Nc2ccc([N+](=O)[O-])cc2C(F)(F)F)cc1	.	.	/	.	.	.
COc1ccccc1NC(=O)c1ccc(-c2ccc(Br)cc2)o1	11	/	.	.	.	/
COc1ccc(CC(=O)NNC2=Nc3cccc4cccc2c34)cc1OC	/	.	.	.	.	.
CC(Sc1nc(-c2ccc(F)cc2)cs1)C(=O)Nc1ccc(Cl)cn1 (centres undefined)	10	.	.	.	.	.
CCOC(=O)Cc1csc(NC(=O)Cc2ccc([N+](=O)[O-])cc2)n1	.	.	.	.	.	.
CN(C(=O)CSc1ncnc2scc(-c3ccccc3)c12)C1CCS(=O)(=O)C1 (centres undefined)	.	.	.	.	.	.
O=C(COC(=O)c1ccc2c(c1)OCCO2)Nc1cccc(S(=O)(=O)N2CCOCC2)c1	.	.	.	.	.	.
COc1ccc(CN(Cc2cccn2C)C(=O)c2cc3cc(OC)ccc3[nH]2)cc1	/	.	.	.	.	.
SMILES	RAM network inh	KCC2 mod	ROMK mod	S1P4 agonist	S1P4 antag	S1P3 antag
O=C(c1ccc(Cl)cc1)C(Cn1cncn1)C(Sc1ccccc1)c1ccccc1 (centres undefined)	9.8	.	/	.	.	/
O=S(=O)(c1ccc(Cl)s1)N1CCN(Cc2ccccc2)CC1	.	.	.	.	.	.
Cc1nn(-c2ccccc2)c(Cl)c1/C=C1\SC(=S)N(C)C1=O	8.4	.	.	.	.	.
CN(C)S(=O)(=O)c1cc(C(=O)NCCCn2ccc3ccccc32)ccc1Cl	9.3	.	/	.	.	.
O=C(Nc1ncc(Br)s1)C(Cc1ccccc1)n1cccc1 (centres undefined)	.	/	/	.	.	67
CCOc1cc(/C=N/NC(N)=O)cc(Br)c1OCC(=O)Nc1ccccc1C	.	.	.	.	.	/
Cn1cnnc1SCc1ccc(C(=O)O)cc1	.	/	.	.	.	/
CC(C)(C)n1nnnc1C(c1ccc(C(F)(F)F)cc1)N(Cc1ccccc1)Cc1ccco1 (centres undefined)	11	.	/	.	.	/
